Results published in the supplement of paper PMC12532568.
Counter-ions that a name gives are not always drawn.

test system: Danio rerio larvae Tg(actc1b:ZsGreen-LC3), 3 dpf; assay: LC3 puncta relative area vs vehicle, with NH4Cl (autophagic flux) (log2 fold change); higher = more autophagy; settings: 10 µM; treatment time 16 h; NH4Cl: + 100 mM, 4 h
Procedure: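 Transgenic Tg(actc1b:ZsGreen-map1lc3) zebrafish larvae (2 dpf) were treated for 16 h with Tocris library compounds at 10 µM (n = 12 larvae per compound). Skeletal-muscle LC3 puncta area relative to body area was measured by high-content confocal imaging before and after 4 h of 100 mM NH4Cl (autophagic flux), normalised to vehicle (DMSO), and reported as log2 fold change.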

Structure (SMILES) | LC3 puncta (log2)
NC(=O)Nc1sc(-c2ccc(F)cc2)cc1C(N)=O | 0.588
COc1ccccc1N1CCN(CCCCN2C(=O)c3ccccc3C2=O)CC1 [NAN-190 hydrobromide] | 0.496
Nc1nc2ccc(OC(F)(F)F)cc2s1 [Riluzole] | 0.631
COCCOC(=O)C1=C(C)NC(C)=C(C(=O)OC(C)C)C1c1cccc([N+](=O)[O-])c1 (stereo not given) [Nimodipine] | 0.885
NC(=O)OCC(COC(N)=O)c1ccccc1 [Felbamate] | -0.777
N[C@@H](C(=O)O)c1ccc(O)c(C(=O)O)c1 [(R)-3-Carboxy-4-hydroxyphenylglycine] | 0.421
c1ccc(CN2CCC3(CCc4ccccc43)CC2)cc1 [L-693,403 maleate] | 0.655
CCCCCCN(CCCCCC)C(=O)Cc1c(-c2ccc(F)cc2)[nH]c2ccccc12 | 0.295
N[C@@H](CSS(=O)(=O)O)C(=O)O [S-Sulfo-L-cysteine sodium salt] | 0.324
CCCCOc1cc(CC2CNC(=O)N2)ccc1OC (stereo not given) | 0.0673
COc1ccc2[nH]c(-c3ccccc3)c(CCNC(C)=O)c2c1 [2-Phenylmelatonin] | 0.594
COc1ccc([C@@H]2Sc3ccccc3N(CCN(C)C)C(=O)[C@@H]2OC(C)=O)cc1 [Diltiazem hydrochloride] | 0.194
NC(N)=Nc1ccc(Cl)cc1 [4-Chlorophenylguanidine hydrochloride] | 0.148
CN(C)CCCn1cc(C2=C(c3c[nH]c4ccccc34)C(=O)NC2=O)c2ccccc21 | 0.575
CC(C)NC[C@@H](O)COc1cccc2ccccc12 [(R)-(+)-Propranolol hydrochloride] | -0.318
O=C1CN(/N=C/c2ccc(-c3ccc([N+](=O)[O-])cc3)o2)C(=O)N1 [Dantrolene, sodium salt] | 0.404
CN1CCC(=C2c3ccccc3CC(=O)c3sccc32)CC1 [Ketotifen fumarate] | 0.874
CC1(C(=O)O)NCCc2cc(O)c(O)cc21 (stereo not given) [Salsolinol-1-carboxylic acid] | 0.429
O=C1c2ccccc2CCC1CNCCc1ccc(O)cc1 (stereo not given) [HEAT hydrochloride] | 0.616
CC#CCOC(=O)C1=CCCN(C)C1 [Arecaidine but-2-ynyl ester tosylate] | 0.452

Structure (SMILES) | LC3 puncta (log2)
COc1cc(N)c(Cl)cc1C(=O)OCCCN1CCCCC1 | 0.449
CC(=O)NCC(=O)N[C@H](CCC(=O)O)C(=O)O [N-Acetylglycyl-D-glutamic acid] | 0.237
O=[N+]([O-])c1cc2nc(O)c(O)nc2cc1[N+](=O)[O-] | 0.11
CN(C)CCCCSC(=N)N | 0.383
CC(C)(Oc1ccc(Cl)cc1)C(=O)O [Clofibric acid] | 0.77
NC(=O)CCCCn1ccc(NC(N)=NCC(F)(F)F)n1 | 0.72
CN1CCN(C2=Cc3ccccc3Oc3ccc(Cl)cc32)CC1 | 0.934
CCCC[C@@H](C=O)NC(=O)[C@H](CC(C)C)NC(=O)OCc1ccccc1 [Calpeptin] | 1.29
S=C(S)N1CCCC1 [Pyrrolidinedithiocarbamate ammonium] | 0.71
CC(C)NCC(O)c1ccc2ccccc2c1 (stereo not given) [Pronethalol hydrochloride] | 0.862
N[C@H]1CCN(O)C1=O | 0.023
O=c1nc2ccccc2c2n1CC(CN1CCN(c3ccccc3)CC1)N2 (stereo not given) | 0.259
CC(C(O)c1ccc(O)cc1)N1CCC(Cc2ccccc2)CC1 (stereo not given) [Ifenprodil hemitartrate] | 0.445
Cc1noc(NS(=O)(=O)c2ccc(N)cc2)c1C [Sulfisoxazole] | 0.483
Cc1ccc(OCC(O)C(C)NC(C)C)c2c1CCC2 (stereo not given) [ICI 118,551 hydrochloride] | 0.592
O=C(NCCCN1CCCCCC1)C(c1ccccc1)C1CCCCC1 (stereo not given) | -0.114
CCN(CC)CCOCCOC(=O)C1(c2ccccc2)CCCC1 [Carbetapentane citrate] | 0.392
O=C(O)c1cc(O)c2ccc(Cl)cc2n1 [7-Chlorokynurenic acid] | 0.316
c1ccc(CN(CC2=NCCN2)c2ccccc2)cc1 [Antazoline hydrochloride] | 0.684
CN(C)CCCSC(=N)N [Dimaprit dihydrochloride] | 0.561
